# Measured values: PubChem BioAssay
# Active and inactive are the calls of the source.
# Experiments:
# Albumin (Bos taurus) = Albumin (Bos taurus) (UniProt P02769); test: compounds binding labelled BSA control protein – biochemical, small-molecule microarray, Alexa647 label, 635/667 nm fluorescence, artefact control for SMM control protein annotation, profiling panel (AID 1118); conditions: BSA-A647 binding, fluorescence 635 nm, higher = more signal;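 also: score merges 667 nm emission intensity and signal-to-noise per printed compound spot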
# Chain of Albumin (Bos taurus) (P02769 whole entry, looked up): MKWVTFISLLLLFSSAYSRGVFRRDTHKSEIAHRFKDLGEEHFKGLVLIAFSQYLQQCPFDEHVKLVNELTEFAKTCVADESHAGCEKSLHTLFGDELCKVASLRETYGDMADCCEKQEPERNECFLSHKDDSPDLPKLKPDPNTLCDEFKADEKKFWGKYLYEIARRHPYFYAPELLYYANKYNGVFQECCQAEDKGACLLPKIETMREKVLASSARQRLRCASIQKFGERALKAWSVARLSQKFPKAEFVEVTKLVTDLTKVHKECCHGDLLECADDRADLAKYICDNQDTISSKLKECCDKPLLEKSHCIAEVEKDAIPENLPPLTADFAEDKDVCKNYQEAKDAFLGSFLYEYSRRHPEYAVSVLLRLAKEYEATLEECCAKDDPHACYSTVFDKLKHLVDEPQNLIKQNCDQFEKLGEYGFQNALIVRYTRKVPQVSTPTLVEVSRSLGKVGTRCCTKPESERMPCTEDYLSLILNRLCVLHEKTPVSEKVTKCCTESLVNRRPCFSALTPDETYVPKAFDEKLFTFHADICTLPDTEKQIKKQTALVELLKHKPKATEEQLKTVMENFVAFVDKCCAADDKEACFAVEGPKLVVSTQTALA
# [1] = probe aXIP binding to arrayed compounds – biochemical, NeuroSMM set, 635/667 nm fluorescence, primary screen (AID 1119); conditions: small-molecule microarray, higher = more signal, called active from +8 up or from −8 down;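 also: probe is the protein aXip251-270 applied at 1 µg/mL to compound-printed slides; binding of probe to printed compounds measured as 667 nm fluorescence plus signal to noise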
# [2] = probe aNOTCH3 binding on compound microarray – biochemical, small-molecule microarray, 635/667 nm fluorescence, primary screen (AID 1120); conditions: higher = more signal;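 also: probe is a biotin-tagged antibody raised against NOTCH3 rather than NOTCH3 protein; score merges spot fluorescence near 667 nm with spot signal to noise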
# [3] = probe aNOTCH2 binding on compound microarray – biochemical, small-molecule microarray, 635/667 nm fluorescence, primary screen (AID 1121); conditions: higher = more signal;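 also: score merges feature fluorescence read at 667 nm with its signal to noise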
# [4] = biological target: Carbonic anhydrase 2 (Homo sapiens) (UniProt P00918); test: compounds binding carbonic anhydrase 2 – biochemical, small-molecule microarray, Alexa647-labelled CAII, profiling panel (AID 1122); conditions: CAII-A647 binding fluorescence, higher = more signal
# [5] = COS7 lysate on small-molecule microarray, probe aHis, 635 nm (AID 1123); conditions: COS7 cell lysate, fluorescence, higher = more signal;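 also: z-score combines 667nm fluorescence intensity with signal-to-noise per printed compound spot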
# [6] = probe aLAP1 signal on lysate-treated microarray – cell lysate, small-molecule microarray, COS7 lysate, primary screen (AID 1124); conditions: probe aLAP1, fluorescence, higher = more signal;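 also: lysate comes from COS7 cells expressing LAP1 and is applied at 0.3 µg/mL; score merges spot fluorescence near 667 nm with signal-to-noise over triplicate slides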
# Sam68 (KHDRBS1) = test: compounds binding KHDRBS1 protein – biochemical, small-molecule microarray, 635 nm fluorescence, primary screen (AID 1125); conditions: higher = more signal;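 also: score merges 667 nm channel intensity with signal to noise over triplicate slides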
# [7] = system: Chordin-like protein 2 (CHRDL2); test: compounds binding chordin-like 2 – biochemical, small-molecule microarray, 635 nm fluorescence, primary screen (AID 1126); conditions: fluorescence 635 nm, higher = more signal;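 also: printed compound slides probed with Chrdl2 protein at 4 µg/mL for 1 h at 4 C; score merges 667 nm emission intensity with signal to noise over three replicate slides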
# [8] = biological target: Concanavalin-A (Canavalia ensiformis) (UniProt P02866); test: compounds binding concanavalin A lectin – biochemical, small-molecule microarray, Alexa647 label, 635 nm, artefact control for SMM control protein annotation, primary screen (AID 1127); conditions: ConA-A647 binding fluorescence, higher = more signal;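 also: z combines 667 nm emission intensity with signal-to-noise across three replicate slides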
# Chain of Concanavalin-A (Canavalia ensiformis) (P02866 whole entry, looked up): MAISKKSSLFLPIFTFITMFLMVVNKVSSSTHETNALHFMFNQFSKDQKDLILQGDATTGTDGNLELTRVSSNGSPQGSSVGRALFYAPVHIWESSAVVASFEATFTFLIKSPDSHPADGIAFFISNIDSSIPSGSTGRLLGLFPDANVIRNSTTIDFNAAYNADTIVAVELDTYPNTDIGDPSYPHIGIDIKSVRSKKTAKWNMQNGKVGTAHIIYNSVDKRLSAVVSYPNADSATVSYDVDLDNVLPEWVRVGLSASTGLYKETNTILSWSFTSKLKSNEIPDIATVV
# [9] = compounds binding Alexa647 anti-His antibody – biochemical, small-molecule microarray, 635 nm fluorescence, artefact control for SMM control protein annotation, primary screen (AID 1128); conditions: higher = more signal;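 also: score merges feature fluorescence with signal-to-noise for each printed compound spot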
# [10] = system: Human papillomavirus type 1a E7 protein (residues 1-88); test: HPV1a E7 small-molecule binders, primary screen, biochemical, small-molecule microarray, residues 1-88, 635 nm (AID 1129); conditions: small-molecule microarray binding, fluorescence 635 nm; higher = more signal
# [11] = biological target: Focal adhesion kinase 1 (Homo sapiens) (UniProt Q05397); test: PTK2 protein binding on printed compound slides – biochemical, small-molecule microarray, 635/667 nm fluorescence, BSA, DTT, primary screen (AID 1130); conditions: 635 nm fluorescence, higher = more signal;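 also: composite of spot emission at 667 nm and signal to noise over triplicate slides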
# Chain of Focal adhesion kinase 1 (Homo sapiens) (Q05397 whole entry, looked up): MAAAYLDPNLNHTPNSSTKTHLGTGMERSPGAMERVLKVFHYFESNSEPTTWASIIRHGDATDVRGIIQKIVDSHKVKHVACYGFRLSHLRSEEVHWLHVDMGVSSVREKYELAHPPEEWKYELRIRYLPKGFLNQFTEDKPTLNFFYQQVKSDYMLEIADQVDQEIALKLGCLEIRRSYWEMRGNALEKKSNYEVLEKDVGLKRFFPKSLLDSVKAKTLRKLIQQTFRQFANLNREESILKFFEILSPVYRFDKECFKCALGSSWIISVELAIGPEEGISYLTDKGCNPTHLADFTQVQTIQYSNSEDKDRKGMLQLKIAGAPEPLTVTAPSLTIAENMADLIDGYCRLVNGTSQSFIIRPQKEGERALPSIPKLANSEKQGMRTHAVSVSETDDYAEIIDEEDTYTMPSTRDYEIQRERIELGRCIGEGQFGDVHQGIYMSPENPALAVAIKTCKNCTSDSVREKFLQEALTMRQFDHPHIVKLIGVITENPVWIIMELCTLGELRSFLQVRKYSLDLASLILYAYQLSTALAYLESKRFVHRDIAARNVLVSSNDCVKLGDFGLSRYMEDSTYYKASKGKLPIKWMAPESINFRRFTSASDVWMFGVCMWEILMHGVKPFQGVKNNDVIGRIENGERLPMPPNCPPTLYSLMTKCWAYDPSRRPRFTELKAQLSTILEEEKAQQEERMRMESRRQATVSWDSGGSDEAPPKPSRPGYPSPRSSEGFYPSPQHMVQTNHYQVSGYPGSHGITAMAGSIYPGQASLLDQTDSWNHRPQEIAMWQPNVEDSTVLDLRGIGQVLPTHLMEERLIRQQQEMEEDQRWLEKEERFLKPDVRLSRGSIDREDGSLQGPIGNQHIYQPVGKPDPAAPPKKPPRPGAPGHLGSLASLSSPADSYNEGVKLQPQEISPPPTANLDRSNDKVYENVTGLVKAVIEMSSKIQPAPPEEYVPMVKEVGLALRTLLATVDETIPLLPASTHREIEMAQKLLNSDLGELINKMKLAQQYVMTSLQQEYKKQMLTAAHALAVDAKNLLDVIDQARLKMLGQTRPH
# [12] = system: Fibrinogen (Alexa647-labelled); test: Alexa647-fibrinogen binding to printed small molecules – biochemical, small-molecule microarray, 635/667 nm fluorescence, artefact control for SMM control-protein annotation, profiling panel (AID 1131); conditions: fibrinogen-A647 binding fluorescence, higher = more signal;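 also: z-score merges 667 nm fluorescence with per-spot signal-to-noise over triplicate slides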
# [13] = biological target: Follistatin (Homo sapiens) (UniProt P19883); test: FST protein binding to printed compounds – biochemical, small-molecule microarray, 635/667 nm fluorescence, primary screen (AID 1132); conditions: 635 nm fluorescence, higher = more signal
# Chain of Follistatin (Homo sapiens) (P19883 whole entry, looked up): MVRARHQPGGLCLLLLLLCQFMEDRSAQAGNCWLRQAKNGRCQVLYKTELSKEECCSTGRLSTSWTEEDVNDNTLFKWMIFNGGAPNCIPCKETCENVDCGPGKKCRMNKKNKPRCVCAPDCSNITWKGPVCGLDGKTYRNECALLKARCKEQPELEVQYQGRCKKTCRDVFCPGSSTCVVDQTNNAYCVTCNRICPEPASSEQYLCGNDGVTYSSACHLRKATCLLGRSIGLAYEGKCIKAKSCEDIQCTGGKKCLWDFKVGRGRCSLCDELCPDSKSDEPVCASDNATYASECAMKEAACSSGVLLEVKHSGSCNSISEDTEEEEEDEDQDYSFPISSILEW
# [14] = biological target: Fibroblast growth factor 2 (Homo sapiens) (UniProt P09038); test: basic fibroblast growth factor binding to printed compounds – biochemical, small-molecule microarray, 635/667 nm fluorescence, primary screen (AID 1133); conditions: FGF2, fluorescence 635/667, higher = more signal
# Chain of Fibroblast growth factor 2 (Homo sapiens) (P09038 whole entry, looked up): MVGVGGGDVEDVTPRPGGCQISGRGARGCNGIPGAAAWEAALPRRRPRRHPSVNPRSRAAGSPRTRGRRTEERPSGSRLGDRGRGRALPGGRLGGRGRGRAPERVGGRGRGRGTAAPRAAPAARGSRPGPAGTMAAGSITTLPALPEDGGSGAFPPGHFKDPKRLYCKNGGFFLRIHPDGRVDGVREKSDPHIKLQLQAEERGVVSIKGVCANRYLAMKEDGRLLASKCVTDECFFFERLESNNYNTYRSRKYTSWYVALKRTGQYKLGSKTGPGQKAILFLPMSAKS
# [15] = JC-1 mitochondrial potential readout, lung cancer cells – cell-based, A549, JC-1 fluorescence, basal, 24 h, 100 nL, profiling panel (AID 1138); conditions: higher = more signal;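 also: A549 lung adenocarcinoma cells under basal conditions with no added stimulus; test concentration not given here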
# Lefty1 = Lefty1 protein binding to printed compounds – biochemical, small-molecule microarray, 635/667 nm fluorescence, primary screen (AID 1139); conditions: fluorescence 635/667, higher = more signal
# [16] = system: wheat germ agglutinin (Triticum aestivum), Alexa647-labelled; test: Alexa647-WGA lectin binding to printed small molecules – biochemical, small-molecule microarray, 635/667 nm fluorescence, artefact control for SMM control-protein annotation, profiling panel (AID 1140); conditions: WGA-A647 binding, 635 nm fluorescence, higher = more signal;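 also: score merges 667 nm feature emission with signal to noise over triplicate slides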
# [17] = biological target: Luciferin 4-monooxygenase (Photinus pyralis) (UniProt P08659); test: inhibition of purified Photinus pyralis luciferase – biochemical, luminescence, purified enzyme, 2006 set, primary screen (AID 1141); conditions: purified firefly luciferase, SteadyGlo luminescence, 30 min; higher = more signal, called active from +8 up or from −8 down;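 also: cell-free assay with purified firefly luciferase at 100 ng per well in PBS; test concentration not given here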
# Chain of Luciferin 4-monooxygenase (Photinus pyralis) (P08659 whole entry, looked up): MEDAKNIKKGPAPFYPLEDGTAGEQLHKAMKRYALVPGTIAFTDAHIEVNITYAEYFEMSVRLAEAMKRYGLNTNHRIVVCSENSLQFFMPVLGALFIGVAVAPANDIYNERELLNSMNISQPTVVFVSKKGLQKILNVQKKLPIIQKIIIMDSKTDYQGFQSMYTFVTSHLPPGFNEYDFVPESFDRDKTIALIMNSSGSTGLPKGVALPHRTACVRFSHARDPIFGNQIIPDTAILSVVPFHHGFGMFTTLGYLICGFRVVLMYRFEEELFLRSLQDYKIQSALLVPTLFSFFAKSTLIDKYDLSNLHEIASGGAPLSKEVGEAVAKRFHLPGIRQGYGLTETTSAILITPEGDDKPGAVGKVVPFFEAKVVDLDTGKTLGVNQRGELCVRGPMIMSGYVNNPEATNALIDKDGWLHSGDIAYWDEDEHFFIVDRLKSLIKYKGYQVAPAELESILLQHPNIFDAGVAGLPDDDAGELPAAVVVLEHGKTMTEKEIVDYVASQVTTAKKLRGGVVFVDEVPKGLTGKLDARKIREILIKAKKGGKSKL
SMILES,composite z-score (Albumin (Bos taurus)),composite Z-score [1],composite z-score [2],composite z-score [3],composite z-score [4],composite z-score [5],composite z-score [6],composite z-score (Sam68 (KHDRBS1)),composite z-score [7],composite z-score [8],composite z-score [9],composite z-score [10],composite z-score [11],composite z-score [12],composite z-score [13],composite z-score [14],z-score [15],composite z-score (Lefty1),composite z-score [16],z-score [17]
CCCCCN1CC=CC23O[C@@H]4C=CCOC(=O)[C@@H]4[C@H]2C(=O)N(C(C)CO)[C@@H]3C1=O (stereo not given in full),0.755,-0.294 (inactive),-0.403,-0.12,0.863,-0.284,-0.0739,-1.22,-0.811,-0.54,-0.396,-0.669,0.174,-0.235,-1.12,-0.495,-0.197,-1.23,-0.383,0.101 (inactive)
[N-]=[N+]=Nc1ccccc1[C@H]1OC(c2ccc(OCCCO)cc2)=N[C@@]1(CCS(=O)(=O)c1ccccc1)C(=O)NCc1ccccc1,0.307,-0.0549 (inactive),0.318,-0.037,0.684,2.3,0.403,1.32,-0.164,0.94,1.18,1.24,0.341,1.04,1.34,0.694,0.727,0.152,0.697,-7.61 (inactive)
C=CCN(Cc1ccccc1)C(=O)C(c1cccs1)N(C(=O)/C=C\C(=O)O)c1ccc(CCOCCO)cc1 (stereo not given),0.955,0.0165 (inactive),-0.416,-0.135,0.864,-0.691,-0.679,-1.33,-2.25,-0.931,-0.709,-0.755,-0.618,-1.23,-1.32,-0.78,1.37,-1.16,-1.01,-3.88 (inactive)
CCOC(=O)C1=CCC(c2ccc(F)cc2)N(S(=O)(=O)c2ccc(C)cc2)C1 (stereo not given),0.569,-0.297 (inactive),0.0351,-0.113,0.397,0.75,0.552,0.376,0.563,0.221,-0.596,0.818,1.52,0.265,0.345,-0.287,-0.231,0.471,0.764,1.4 (inactive)
COCCOC(=O)N1C(=O)[C@@]2(c3cc(C#CC4=CCCCC4)ccc31)[C@H](C(N)=O)[C@H]1C(=O)O[C@H](c3ccccc3)[C@H](c3ccccc3)N1[C@@H]2c1ccc(O)cc1,0.744,-0.158 (inactive),0.116,0.117,0.433,1.83,0.322,1.3,0.302,1.11,0.753,1.18,0.671,0.958,0.886,0.58,-1.1,0.553,0.686,-1.98 (inactive)
COc1ccc([C@H]2C[C@H]3C(I)=C[C@@H]2C(=O)[C@]32CO2)cc1,-0.63,-0.617 (inactive),0.0242,-0.156,-0.267,-0.442,-0.154,-0.889,0.189,-0.0546,-0.608,-0.658,-0.449,-0.193,0.762,1.14,1.1,0.983,0.24,-0.303 (inactive)
C=CCN1C(=O)[C@]2(Cc3ccccc3)N=C(c3ccc(OCCCO)cc3)O[C@@H]2c2ccccc21,-0.591,-0.452 (inactive),0.143,-0.0029,0.414,2.79,-0.0869,1.3,0.997,0.911,3.16,1.2,0.145,0.548,1.37,1.56,1.59,0.816,0.663,-6.95 (inactive)
CCOc1cc(C(O)C2C=CC3C(=O)N(c4ccccc4)C(=O)C3N2Nc2ccc(C(C)C)cc2)ccc1O (stereo not given),0.925,0.203 (inactive),0.15,-0.0274,0.79,2.63,0.33,1.29,0.161,1.09,1.72,1.23,0.543,0.963,1.03,0.0704,0.898,0.135,1.3,0.12 (inactive)
OCCCC1=CC(C2CC2)N(Cc2cccc(OC(F)(F)F)c2)CC1 (stereo not given),0.485,0.438 (inactive),-0.284,-0.177,0.783,0.421,0.833,-0.441,-0.106,-0.807,-0.103,-0.208,0.227,-2.53,-0.306,-0.338,0.00271,0.32,-0.0444,0.382 (inactive)
CN1C(=O)C2C=CC(C(O)c3ccc(F)cc3)N(N(c3ccccc3)c3ccccc3)C2C1=O (stereo not given),0.698,2.43 (inactive),0.206,0.0264,0.506,2.82,0.0833,-0.0714,-0.69,0.324,0.202,0.619,0.0202,-1.13,0.605,-0.615,0.351,-0.128,0.296,0.0492 (inactive)
O=C(NC1CC1)[C@@H]1c2ccccc2C(=O)N(C2Cc3ccccc3C2)[C@H]1c1ccc(CO)cc1,0.378,-0.358 (inactive),-0.0166,0.0386,0.608,1.41,0.237,1.24,0.847,0.918,2.65,1.18,0.167,-0.677,1.29,0.988,1.64,0.294,0.0895,0.659 (inactive)
